According to the supplement of paper PMC10515830:
Structures can show the parent of a compound that is named as a salt.

Key:
Settings in all cases: 10 µM; exposure time 6 h
[1] = tested on: Danio rerio larvae (5 dpf); experiment: difference in excitability vs DMSO (percentage points); higher = more excitable than DMSO
Outline: (§1)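 In 96-well plates, 48 wild-type zebrafish larvae aged 5 dpf per compound received 100 µL egg water with library compound at 10 µM final for 6 h. Three hours into this, a 3-h programme of moving lines and 100 ms, 400Hz tones ran at 28.5 ℃ while plates were photographed every 6 s. Z-LaP Tracker scored the behaviours, and each is given as the compound mean minus the vehicle control mean in percentage points.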

[2] = tested on: Danio rerio larvae (5 dpf); experiment: difference in startle response vs DMSO (percentage points); higher = stronger startle than DMSO
Outline: as §1

[3] = tested on: Danio rerio larvae (5 dpf); experiment: difference in activity during first hour vs DMSO (percentage points); higher = more activity than DMSO
Outline: as §1

[4] = tested on: Danio rerio larvae (5 dpf); experiment: difference in habituation to acoustic stimuli vs DMSO (percentage points); higher = more habituation than DMSO
Outline: as §1

[5] = tested on: Danio rerio larvae (5 dpf); experiment: difference in combined optomotor response to red, green and blue moving lines vs DMSO (percentage points); higher = stronger optomotor response than DMSO
Outline: as §1

Row | SMILES | difference in excitability [1] | difference in startle response [2] | difference in activity during first hour [3] | difference in habituation to acoustic stimuli [4] | difference [5]
1 | CN1CCC[C@H]1c1cccnc1 (racemic) [(±)-Nicotine] | 9.04 | -8.45 | 50 | -10.6 | -14.9
2 | Nc1[nH]c(=O)ncc1F [5-Fluorocytosine] | 0.317 | 1.12 | -10.7 | -2.78 | 2.67
3 | CC(C)(C)c1nc(-c2cccc(NS(=O)(=O)c3c(F)cccc3F)c2F)c(-c2ccnc(N)n2)s1 [Dabrafenib] | 1.22 | 0.607 | 3.67 | -5.97 | -1.51
4 | CN(C)CCCN1c2ccccc2CCc2ccc(Cl)cc21 [Clomipramine (hydrochloride)] | 0.766 | 1.97 | -14.9 | -3.04 | -3.76
5 | CC(=O)OCC(CCn1cnc2cnc(N)nc21)COC(C)=O [Famciclovir] | 0.306 | 6.99 | -7.41 | 0.929 | 4.52
6 | S=P(N1CC1)(N1CC1)N1CC1 | 0.228 | 0.991 | 4.02 | 0.555 | 1.07
7 | C[C@H]1c2cccc(O)c2C(=O)C2=C(O)[C@]3(O)C(=O)C(C(N)=O)=C(O)[C@@H](N(C)C)[C@@H]3[C@@H](O)[C@@H]21 [Doxycycline (hyclate)] | 12.8 | 3.11 | 5.72 | 7.01 | -0.304
8 | CCN[C@H]1CN(CCCOC)S(=O)(=O)c2sc(S(N)(=O)=O)cc21 [Brinzolamide] | 2.16 | -4.77 | -5.26 | -5.35 | 1.28
9 | CC(=O)O[C@]1(C(C)=O)CC[C@H]2[C@@H]3C[C@H](C)C4=CC(=O)CC[C@]4(C)[C@H]3CC[C@@]21C [Medroxyprogesterone 17-acetate] | 9.28 | -1.88 | -1.67 | -11.4 | -9.37
10 | Cc1cc2c(s1)Nc1ccccc1N=C2N1CCN(C)CC1 [Olanzapine] | 26.1 | -4.9 | 8.52 | -8.45 | 4.38
11 | CC(O)(P(=O)(O)O)P(=O)(O)O [Etidronate (sodium salt)] | 5.12 | 2.23 | 11.4 | -1.7 | 4.9
12 | Nc1nc2ccc(OC(F)(F)F)cc2s1 [Riluzole (hydrochloride)] | 12.7 | -2.33 | 7.76 | 3.2 | 11.9
13 | CNC(=O)c1ccc(N2C(=S)N(c3ccc(C#N)c(C(F)(F)F)c3)C(=O)C2(C)C)cc1F | 13.3 | 4.28 | -11 | -1.47 | -0.198
14 | NS(=O)(=O)c1cc2c(cc1C(F)(F)F)NCNS2(=O)=O [Hydroflumethiazide] | 2.46 | 7.8 | 0.32 | -1.14 | -2.31
15 | O=C1CN(/N=C/c2ccc(-c3ccc([N+](=O)[O-])cc3)o2)C(=O)N1 [Dantrolene (sodium salt)] | 9.39 | 1.23 | -7.55 | 0.0919 | 0.433
16 | C#C[C@]1(O)CC[C@H]2[C@@H]3CCC4=Cc5oncc5C[C@]4(C)[C@H]3CC[C@@]21C [Danazol] | 6.6 | -7.24 | -23.6 | -10.4 | -17.8
17 | CC(CCc1ccc(O)cc1)NCCc1ccc(O)c(O)c1 (stereo not given) [Dobutamine (hydrochloride)] | 10.9 | 6.81 | -2.65 | 12 | 13.9
18 | CC=CC1=C(C(=O)O)N2C(=O)[C@@H](NC(=O)[C@H](N)c3ccc(O)cc3)[C@H]2SC1 [Cefprozil] | 11.3 | -8.07 | 1.23 | 4.8 | -4.03
19 | NCCCC(N)(C(=O)O)C(F)F (racemic) [DL-α-Difluoromethylornithine (hydrochloride hydrate)] | -2.42 | -3.99 | 10.2 | 2.49 | 2.05
20 | Nc1nc(F)nc2c1ncn2[C@@H]1O[C@H](COP(=O)(O)O)[C@@H](O)[C@@H]1O [Fludarabine Phosphate] | 2.14 | -0.759 | 3.53 | -5.41 | 6.27
21 | OCCN1CCN(CCCN2c3ccccc3Sc3ccc(Cl)cc32)CC1 [Perphenazine] | 18.9 | -4.36 | 24 | -10.2 | 2.99
22 | Cc1[nH]c(=O)c(C#N)cc1-c1ccncc1 [Milrinone] | -4.22 | -1.03 | 2.14 | 0.444 | 8.34
23 | CC1(C)CCC(CN2CCN(c3ccc(C(=O)NS(=O)(=O)c4ccc(NCC5CCOCC5)c([N+](=O)[O-])c4)c(Oc4cnc5[nH]ccc5c4)c3)CC2)=C(c2ccc(Cl)cc2)C1 | 0.697 | -11.3 | 10.4 | 2.22 | 3.34
24 | CCOC(=O)C1=C(C)NC(C)=C(C(=O)OC)C1c1cccc(Cl)c1Cl (racemic) [(±)-Felodipine] | 0.706 | -2.36 | -22.2 | -10.8 | -16.5

Row | SMILES | difference in excitability [1] | difference in startle response [2] | difference in activity during first hour [3] | difference in habituation to acoustic stimuli [4] | difference [5]
25 | CN(C)CCCC1(c2ccc(F)cc2)OCc2cc(C#N)ccc21 (stereo not given) [Citalopram (hydrobromide)] | 8.67 | -1.92 | -12.8 | -3.86 | -4.06
26 | Clc1ccc(C(Cn2ccnc2)OCc2csc3c(Cl)cccc23)c(Cl)c1 (stereo not given) [Sertaconazole (nitrate)] | 4.31 | -8.13 | -18.2 | -10 | -11.3
27 | CC(=O)Oc1ccccc1C(=O)Nc1ncc([N+](=O)[O-])s1 [Nitazoxanide] | 12.9 | -13.9 | -14.8 | -12.4 | -17.8
28 | COc1ccc(CCN(C)CCCC(C#N)(c2ccc(OC)c(OC)c2)C(C)C)cc1OC (stereo not given) [Verapamil (hydrochloride)] | 7.52 | -8.68 | -17.7 | -4.3 | -6.45
29 | NCCC(O)(P(=O)(O)O)P(=O)(O)O [Pamidronate (sodium salt)] | 9.47 | 4.04 | -2.6 | -0.604 | 2.29
30 | CCN(CC)C(=O)C1(c2ccccc2)CC1CN (stereo not given) [Milnacipran (hydrochloride)] | 16 | -4.41 | -15.2 | 1.78 | -3.7
31 | CC1(C)C[C@@H]1C(=O)N/C(=C\CCCCSC[C@H](N)C(=O)O)C(=O)O [Cilastatin] | -5.97 | 11.7 | 15 | -6.5 | 10.5
32 | CC(C)(O)CNc1nc(Nc2ccnc(C(F)(F)F)c2)nc(-c2cccc(C(F)(F)F)n2)n1 [Enasidenib] | 15.7 | -3.05 | 12.8 | -6.3 | 2.71
33 | CNC(=C[N+](=O)[O-])NCCSCc1csc(CN(C)C)n1 [Nizatidine] | -3.87 | -1.69 | 7.71 | 2.96 | 2.72
34 | CC[C@@H]([C@H](C)O)n1ncn(-c2ccc(N3CCN(c4ccc(OC[C@@H]5CO[C@@](Cn6cncn6)(c6ccc(F)cc6F)C5)cc4)CC3)cc2)c1=O [Posaconazole] | 9.26 | -3.5 | 4.34 | -1.56 | 5.63
35 | CC(C)(O/N=C(\C(=O)N[C@@H]1C(=O)N2C(C(=O)[O-])=C(C[n+]3ccccc3)CS[C@H]12)c1csc(N)n1)C(=O)O [Ceftazidime (hydrate)] | -0.0444 | 0.0878 | 3.86 | 0.293 | 4.55
36 | CC[C@H](C)[C@@H]1NC(=O)[C@H](Cc2ccc(O)cc2)NC(=O)[C@@H](N)CSSC[C@@H](C(=O)N2CCC[C@H]2C(=O)N[C@@H](CC(C)C)C(=O)NCC(N)=O)NC(=O)[C@H](CC(N)=O)NC(=O)[C@H](CCC(N)=O)NC1=O [Oxytocin (acetate)] | -2.14 | 1 | -5.61 | 2.03 | 4.29
37 | Nc1nc2c(ncn2COCCO)c(=O)[nH]1 [Acyclovir] | 2.27 | 2.62 | -4.23 | 8.37 | -2.63
38 | NC(=O)[C@@H]1CC[C@@H]2CN1C(=O)N2OS(=O)(=O)O [Avibactam (sodium salt)] | 1.97 | 0.773 | 5.58 | 4.75 | 6.37
39 | CCCCNC(=O)NS(=O)(=O)c1ccc(C)cc1 [Tolbutamide] | 1.04 | -0.31 | 15.1 | 0.867 | 0.664
40 | N#Cc1ccc(Oc2ccc3c(c2)COB3O)cc1 | -2.19 | -0.784 | -16.9 | -15.1 | -18.2
41 | CNC(=O)c1cnn(-c2nc(N)c3ncn([C@@H]4O[C@H](CO)[C@@H](O)[C@H]4O)c3n2)c1 [Regadenoson] | -3.36 | 0.153 | 6.41 | -0.999 | 3.31
42 | CCCCc1nc(Cl)c(CO)n1Cc1ccc(-c2ccccc2-c2nnn[nH]2)cc1 [Losartan (potassium salt)] | 3.08 | 0.6 | 6.85 | -4.35 | -1.12
43 | Nc1nc(CC(=O)Nc2ccc(CCNC[C@H](O)c3ccccc3)cc2)cs1 [Mirabegron] | 15.7 | -0.811 | 3.64 | -4.56 | 3.08
44 | CC(C)(C)NC(=O)[C@@H]1C[C@@H]2CCCC[C@@H]2CN1C[C@@H](O)[C@H](Cc1ccccc1)NC(=O)[C@H](CC(N)=O)NC(=O)c1ccc2ccccc2n1 [Saquinavir (mesylate)] | 9.2 | -1.02 | 0.593 | 0.0845 | -1.01
45 | CC(=O)O[C@H]1Cc2ccccc2N(C(N)=O)c2ccccc21 [Eslicarbazepine Acetate] | -1.41 | -0.316 | -0.636 | -4.75 | -2.32
46 | Cc1ccc(N(CC2=NCCN2)c2cccc(O)c2)cc1 [Phentolamine (mesylate)] | -0.363 | 0.261 | 20 | 5.59 | -2.55
47 | COc1cc2nc(N3CCN(C(=O)c4ccco4)CC3)nc(N)c2cc1OC [Prazosin (hydrochloride)] | 20.4 | 2.07 | 11.2 | -7.66 | 6.47
